Assay [1] has as its target 5'-AMP-activated protein kinase catalytic subunit alpha-2 (Homo sapiens) (UniProt P54646). As to conditions: at 1 µM.
For assay [2], the target named is T1, NUAK family SNF1-like kinase 1 (Homo sapiens) (UniProt O60285).
T1 sequence (whole entry): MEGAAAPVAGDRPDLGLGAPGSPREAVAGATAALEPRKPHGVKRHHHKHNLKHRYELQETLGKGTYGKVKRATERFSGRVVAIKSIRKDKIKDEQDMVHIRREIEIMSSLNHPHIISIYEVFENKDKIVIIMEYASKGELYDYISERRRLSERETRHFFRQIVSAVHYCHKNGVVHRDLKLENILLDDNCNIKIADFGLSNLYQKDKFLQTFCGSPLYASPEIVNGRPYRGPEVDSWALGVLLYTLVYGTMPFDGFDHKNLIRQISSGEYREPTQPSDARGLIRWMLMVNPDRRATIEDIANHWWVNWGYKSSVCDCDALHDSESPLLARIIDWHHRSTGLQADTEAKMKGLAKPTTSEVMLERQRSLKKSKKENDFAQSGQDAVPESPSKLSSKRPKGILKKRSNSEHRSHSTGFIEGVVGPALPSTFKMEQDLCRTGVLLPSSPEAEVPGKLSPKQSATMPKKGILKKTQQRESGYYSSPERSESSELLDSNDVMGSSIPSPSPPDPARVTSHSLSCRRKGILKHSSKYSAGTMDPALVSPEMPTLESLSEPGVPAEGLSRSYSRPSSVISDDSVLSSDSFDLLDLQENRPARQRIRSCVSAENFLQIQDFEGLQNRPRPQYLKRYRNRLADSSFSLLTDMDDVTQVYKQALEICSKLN
Particulars: at 0.1 µM.

For assay [3], the target named is T1, NUAK family SNF1-like kinase 1 (Homo sapiens). As to conditions: at 1 µM.
Assay [4] deals with T2, Serine/threonine-protein kinase BRSK1 (Homo sapiens) (UniProt Q8TDC3).
T2 sequence (whole entry): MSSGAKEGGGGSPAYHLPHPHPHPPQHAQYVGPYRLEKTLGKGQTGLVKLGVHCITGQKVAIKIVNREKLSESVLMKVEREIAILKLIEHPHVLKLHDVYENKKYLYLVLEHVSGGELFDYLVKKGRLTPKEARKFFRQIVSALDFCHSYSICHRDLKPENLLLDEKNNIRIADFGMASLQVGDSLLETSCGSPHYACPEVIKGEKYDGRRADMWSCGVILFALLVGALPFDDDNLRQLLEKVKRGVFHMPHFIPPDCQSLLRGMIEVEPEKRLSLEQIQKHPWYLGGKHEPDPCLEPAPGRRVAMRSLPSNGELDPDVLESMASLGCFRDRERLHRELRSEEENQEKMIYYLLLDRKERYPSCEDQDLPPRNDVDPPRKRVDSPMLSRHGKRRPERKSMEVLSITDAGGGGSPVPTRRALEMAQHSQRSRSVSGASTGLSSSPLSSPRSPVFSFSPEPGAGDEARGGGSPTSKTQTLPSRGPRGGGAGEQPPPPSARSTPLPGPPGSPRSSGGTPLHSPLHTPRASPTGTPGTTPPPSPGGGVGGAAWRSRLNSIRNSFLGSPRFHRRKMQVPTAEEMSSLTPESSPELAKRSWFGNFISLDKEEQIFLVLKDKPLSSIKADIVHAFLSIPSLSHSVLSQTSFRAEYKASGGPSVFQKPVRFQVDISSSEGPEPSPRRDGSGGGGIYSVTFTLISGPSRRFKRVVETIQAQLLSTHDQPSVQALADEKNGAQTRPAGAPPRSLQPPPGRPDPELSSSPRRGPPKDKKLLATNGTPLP
As to conditions: at 0.1 µM.

The target of assay [5] is T2, Serine/threonine-protein kinase BRSK1 (Homo sapiens). As to conditions: at 1 µM.
For assay [6], the target named is T3, Serine/threonine-protein kinase BRSK2 (Homo sapiens) (UniProt Q8IWQ3).
T3 sequence (whole entry): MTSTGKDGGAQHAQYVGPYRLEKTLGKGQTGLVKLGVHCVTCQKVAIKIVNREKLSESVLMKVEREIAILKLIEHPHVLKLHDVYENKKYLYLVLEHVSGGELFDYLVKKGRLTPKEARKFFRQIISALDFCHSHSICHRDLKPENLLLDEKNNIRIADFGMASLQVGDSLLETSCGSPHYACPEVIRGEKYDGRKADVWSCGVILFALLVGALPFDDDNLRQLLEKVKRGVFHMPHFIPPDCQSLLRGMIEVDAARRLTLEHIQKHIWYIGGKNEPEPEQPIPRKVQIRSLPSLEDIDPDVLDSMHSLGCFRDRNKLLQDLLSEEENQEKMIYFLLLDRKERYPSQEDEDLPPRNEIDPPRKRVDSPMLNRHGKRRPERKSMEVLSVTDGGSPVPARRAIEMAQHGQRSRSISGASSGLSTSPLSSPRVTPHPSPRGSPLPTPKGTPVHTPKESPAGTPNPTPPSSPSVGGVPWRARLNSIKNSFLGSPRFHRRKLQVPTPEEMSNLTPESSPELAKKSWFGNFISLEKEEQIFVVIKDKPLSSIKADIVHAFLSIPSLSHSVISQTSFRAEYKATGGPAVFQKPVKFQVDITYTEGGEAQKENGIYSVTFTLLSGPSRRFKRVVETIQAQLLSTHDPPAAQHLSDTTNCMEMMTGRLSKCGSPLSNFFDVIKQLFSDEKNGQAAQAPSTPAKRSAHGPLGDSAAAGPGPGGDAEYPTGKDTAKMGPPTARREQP
Particulars: at 0.1 µM.

The target in assay [7] is T3, Serine/threonine-protein kinase BRSK2 (Homo sapiens). Particulars: at 1 µM.
Assay [8] addresses Calcium/calmodulin-dependent protein kinase type 1D (Homo sapiens) (UniProt Q8IU85). As to conditions: at 0.1 µM.
The target is the same in assay [9]. Particulars: at 1 µM.
The target in assay [10] is Calcium/calmodulin-dependent protein kinase type II subunit alpha (Homo sapiens) (UniProt Q9UQM7). Particulars: at 0.1 µM.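 Further: reported values are averages (mean inhibition of CAMK2A).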
Chain of Calcium/calmodulin-dependent protein kinase type II subunit alpha (Homo sapiens) (Q9UQM7 whole entry): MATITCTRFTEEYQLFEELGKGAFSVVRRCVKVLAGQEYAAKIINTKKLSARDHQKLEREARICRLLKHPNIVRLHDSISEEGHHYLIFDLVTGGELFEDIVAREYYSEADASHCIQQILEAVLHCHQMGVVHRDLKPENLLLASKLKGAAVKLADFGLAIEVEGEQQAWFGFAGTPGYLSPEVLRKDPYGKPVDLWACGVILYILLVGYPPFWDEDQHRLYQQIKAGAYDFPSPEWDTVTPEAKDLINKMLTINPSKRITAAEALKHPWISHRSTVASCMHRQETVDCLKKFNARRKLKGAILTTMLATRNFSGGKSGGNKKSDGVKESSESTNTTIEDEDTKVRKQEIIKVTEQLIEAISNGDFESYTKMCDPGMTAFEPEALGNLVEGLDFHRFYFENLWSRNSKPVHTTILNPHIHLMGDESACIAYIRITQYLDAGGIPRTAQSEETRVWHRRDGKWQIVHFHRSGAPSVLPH

Each structure is given as a SMILES string.

Chain of Calcium/calmodulin-dependent protein kinase type 1D (Homo sapiens) (Q8IU85 whole entry, looked up): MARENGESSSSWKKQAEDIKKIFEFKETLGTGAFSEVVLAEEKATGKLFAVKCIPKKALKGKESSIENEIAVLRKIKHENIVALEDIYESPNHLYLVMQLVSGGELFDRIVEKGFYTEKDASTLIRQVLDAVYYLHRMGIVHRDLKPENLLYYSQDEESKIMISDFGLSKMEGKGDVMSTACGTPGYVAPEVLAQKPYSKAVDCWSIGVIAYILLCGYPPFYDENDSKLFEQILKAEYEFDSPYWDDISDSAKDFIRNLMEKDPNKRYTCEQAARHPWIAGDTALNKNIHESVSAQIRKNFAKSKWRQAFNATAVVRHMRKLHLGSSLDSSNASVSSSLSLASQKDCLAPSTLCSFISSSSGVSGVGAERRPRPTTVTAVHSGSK
Chain of 5'-AMP-activated protein kinase catalytic subunit alpha-2 (Homo sapiens) (P54646 whole entry, looked up): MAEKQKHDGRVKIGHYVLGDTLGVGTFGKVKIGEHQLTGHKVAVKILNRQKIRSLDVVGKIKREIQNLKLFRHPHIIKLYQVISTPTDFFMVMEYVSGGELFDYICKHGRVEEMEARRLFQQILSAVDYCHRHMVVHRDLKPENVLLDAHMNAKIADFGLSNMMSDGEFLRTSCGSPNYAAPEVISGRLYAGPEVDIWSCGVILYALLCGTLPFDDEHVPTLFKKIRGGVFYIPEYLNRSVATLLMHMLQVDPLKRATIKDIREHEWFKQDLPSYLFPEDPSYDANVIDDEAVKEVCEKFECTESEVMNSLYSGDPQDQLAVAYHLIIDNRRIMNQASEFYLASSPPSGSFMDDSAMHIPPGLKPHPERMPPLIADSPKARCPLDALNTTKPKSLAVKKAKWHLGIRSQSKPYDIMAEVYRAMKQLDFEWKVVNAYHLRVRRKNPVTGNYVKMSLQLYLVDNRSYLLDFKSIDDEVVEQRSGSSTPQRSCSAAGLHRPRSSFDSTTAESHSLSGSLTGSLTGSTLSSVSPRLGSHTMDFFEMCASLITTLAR

In general, inhibition refers to the drop in the measured response relative to a control, in per cent. Consider `COc1cc2ncn(-c3cc(OCc4ccccc4S(C)(=O)=O)c(C#N)s3)c2cc1OC`, for which the inhibition in assay [1] was found to be 31.2%; in [2] it was 14.5%; in [3], 54.3%; in assay [4], 37.1%; in [5], 76.3%; in assay [6], 53.7%. The inhibition in assay [7] was found to be 82.2%; in [8], 1.23%; in assay [9], 6.21%; in [10], 6.03%.
Consider `NS(=O)(=O)c1ccc(N/N=C2\C(=O)Nc3ccc(Cl)cc32)cc1`, for which the inhibition in assay [1] was 12.9%; in assay [2], 11%; in [3], 48.9%; in assay [4], 0.76%; in assay [5], 8.96%; in assay [6] it was 3.16%. Moreover, the inhibition in assay [7] came to 14.9%; in assay [8] it was 0.02%; in assay [9] it was 0.47%; in [10] it was 2.65%.
As for `NC(=O)c1sc(-n2cnc3ccccc32)cc1OCc1ccccc1Br`, the inhibition amounted to 4.98% in assay [1]; 7.8% in assay [2]; 29.1% in assay [3]; 3.67% in assay [4]; 8.3% in assay [5]; 3.06% in assay [6]. Also, the inhibition in [7] amounted to 17.1%; in assay [8] it was 0.13%; in assay [9], 2.21%; in assay [10], 1.7%.
As for `COc1cc2ncnc(Nc3ccc(C)c(O)c3)c2cc1OC`, the inhibition turned out to be 5.2% in [1]; 7.16% in assay [2]; 1.93% in [3]; 1.23% in [4]; 3.78% in [5]; 3.07% in [6]. The inhibition is 6.2% in assay [7], -0.09% in [8], 0.02% in assay [9] and 2.98% in assay [10].
Take `Cc1ccc(O)cc1Nc1ccnc2ccc(S(C)(=O)=O)cc12`: the inhibition in assay [1] was found to be 3.93%; in assay [2], 2%; in assay [3] it was 4.91%; in assay [4] it was 0.5%; in assay [5], 1.8%; in [6], 2.1%. Further, the inhibition is 5.1% in [7], -0.51% in assay [8], 0.98% in assay [9] and 2.94% in [10].
With `Cc1ccc(Nc2ccnc(Nc3cccc(C(N)=O)c3)n2)cc1O`, the inhibition in [1] came out at 5.29%; in assay [2], 7.76%; in assay [3], 41.1%; in assay [4], 0.1%; in assay [5] it was 6.23%; in [6], 2.24%. The inhibition in assay [7] came out at 9.72%; in [8], 1.34%; in [9], 4.12%; in [10], 3.21%.
As for `COc1ccc(-c2nn3ncccc3c2-c2ccnc(Nc3cccc(C(F)(F)F)c3)n2)cc1`, the inhibition in assay [1] is 3.96%; in [2], 0.91%; in assay [3], -0.63%; in assay [4], -0.24%; in assay [5], 1.65%; in assay [6], 2.63%. Besides, the inhibition in assay [7] came to 2.85%; in assay [8] it was 0.46%; in assay [9], 0.37%; in assay [10], 2.25%.
Regarding `COC(=O)c1cncc(/C=C/c2c(C)cc(O)cc2C)c1`, the inhibition is 2.21% in assay [1]; 3.22% in assay [2]; 8.1% in [3]; -1.29% in assay [4]; 7.61% in assay [5]; 1.09% in assay [6]. In addition, the inhibition was 6.54% in [7], -0.5% in assay [8], -0.32% in assay [9] and 1.91% in assay [10].
With `NC(=O)c1cccc(Nc2nccc(Nc3cccc(F)c3)n2)c1`, the inhibition was 3.97% in assay [1]; 23% in assay [2]; 58.2% in [3]; 1.64% in assay [4]; 7.42% in assay [5]; 0.1% in assay [6]. The inhibition in [7] was 8.9%; in assay [8] it was 0.4%; in assay [9], 3.1%; in assay [10] it was 2.84%.
Turning to `O=C1Nc2ccccc2/C1=C/Nc1ccc2[nH]c(=O)[nH]c2c1`, the inhibition in assay [1] came to 12.8%; in assay [2], 12.6%; in assay [3] it was 46%; in assay [4] it was 1.38%; in assay [5], 15.7%; in [6] it was 5.21%. The inhibition in [7] was 25.8%; in assay [8], -1.27%; in assay [9], 1.07%; in assay [10] it was 3.83%.
Consider `CCOc1nccc2c1nc(-c1nonc1N)n2CC`, for which the inhibition came out at 4.98% in assay [1]; 7.99% in [2]; 12.8% in [3]; 4.56% in [4]; 14.7% in assay [5]; 7.65% in [6]. Besides, the inhibition in [7] was 18.3%; in assay [8], 0.39%; in [9], -0.46%; in [10], 3.45%.
`COC(=O)Nc1nc2cc(Oc3ccc(NC(=O)Nc4cccc(Br)c4)cc3)ccc2[nH]1`: the inhibition in assay [1] is 4.23%; in assay [2] it was 3.02%; in assay [3] it was 2.47%; in assay [4] it was -0.15%; in [5], 0.86%; in assay [6], 2%. Also, the inhibition in assay [7] was found to be 0.84%; in assay [8], 1.16%; in assay [9] it was 0.29%; in assay [10], 3.25%.
Consider `CN(C)C(=O)O[C@@H]1CN[C@@H](C#Cc2cc3ncnc(Nc4ccc(OCc5cccc(F)c5)c(Cl)c4)c3s2)C1`, for which the inhibition in assay [1] was 3.03%; in [2] it was -0.32%; in assay [3], 0.15%; in [4], 1.77%; in [5] it was 1.18%; in [6] it was 1.4%. Moreover, the inhibition turned out to be 1.44% in assay [7], 1.61% in [8], 1.9% in assay [9] and 1.78% in [10].
Consider `FC(F)(F)c1ccc(-c2nn3ncccc3c2-c2ccnc(Nc3ccc4c(c3)OCCO4)n2)cc1`, for which the inhibition in [1] worked out at 4.55%; in [2] it was 4.03%; in assay [3] it was 5.73%; in [4] it was 5.08%; in assay [5], 8.29%; in assay [6], 6.76%. Also, the inhibition in [7] was 11.7%; in assay [8], 2.95%; in assay [9], -0.58%; in [10], -2.94%.
Regarding `C[C@@H](Oc1cc(-n2cnc3ccc(OC[C@@H](O)CO)cc32)sc1C(N)=O)c1ccccc1Cl`, the inhibition in assay [1] was 2.08%; in [2], 6.98%; in assay [3], 39.1%; in assay [4] it was 15.7%; in [5], 55.8%; in assay [6], 24.2%. The inhibition was 68.3% in assay [7], -0.01% in assay [8], 0.92% in [9] and -2.71% in assay [10].
On to `O=C(Nc1ccc(Oc2ccc3[nH]c(NC(=O)c4ccco4)nc3c2)cc1)Nc1cc(C(F)(F)F)ccc1F`, for which the inhibition is 3.81% in assay [1]; 0.89% in [2]; 5.7% in [3]; 0.62% in assay [4]; -0.05% in assay [5]; -0.37% in [6]. Moreover, the inhibition in assay [7] turned out to be 1.01%; in [8], 0.46%; in assay [9] it was 3.08%; in assay [10], 0.33%.
With `Cc1ccc2c(c1)/C(=N/Nc1ccc(S(N)(=O)=O)cc1)C(=O)N2`, the inhibition in [1] was found to be 12.3%; in assay [2], 21.7%; in [3] it was 62.2%; in assay [4] it was 2.87%; in assay [5] it was 9.92%; in assay [6], 3.09%. In addition, the inhibition in [7] came to 12.8%; in assay [8] it was 2.35%; in [9], 2.43%; in assay [10], 2.02%.

(Values after ChEMBL document CHEMBL1961873, “Compounds: GSK PKIS; Assays: Nanosyn kinase panel” (2012).)
